PRMT1 inh = PRMT1 methyltransferase inhibitors, primary screen, biochemical, fluorescence polarization; Protein arginine N-methyltransferase 1 (Homo sapiens), Q99873; recombinant PRMT1, activity-based probe fluorescence polarization; inhibition, % at 2.79 µM; 1.3% of 370,000 active; AID 652257, 2013;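 active means inhibition above about 21% made by adding two undisclosed values, limit read from the data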
ALR inh = inhibitors of human ALR sulfhydryl oxidase, primary screen, biochemical, H2O2 detection, HRP-luminol luminescence, single point; purified ALR, DTT oxidation; inhibition, % (concentration not given with the values); 3.8% of 290,000 active;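 active means mean replicate inhibition above about 79%, with every replicate also reaching it, limit read from the data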
rCAG RNA binder = binders of r(CAG) RNA repeats, primary screen, biochemical, fluorescence | r(CAG) RNA repeat, TO-PRO-1 dye displacement fluorescence | inhibition, % at 3 µM | 1.3% of 370,000 active | AID 651821, 2012;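 active means inhibition above the plate cutoff, the mean of all test compounds on that plate plus 3 SD, cut at about 35% in these data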;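 further: 0% = DMSO alone and 100% = 100 µM mitoxantrone as full dye displacement; higher means more dye released from RNA so lower well fluorescence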
LANA-H2A inh = blockers of LANA interaction with H2A/H2B – biochemical, FP readout, HTS, primary screen; cell-free LANA-H2A/H2B peptide, fluorescence polarization; 0.6% of 320,000 active; inhibition, % (test concentration not listed); Protein LANA1 (Human herpesvirus 8 type P (isolate GK18)), Q9QR71; in the data active means inhibition mostly above about 10%, no sharp cut-off; inactive means mostly below about 6.7%
Target sequence (Q9QR71 whole entry, looked up): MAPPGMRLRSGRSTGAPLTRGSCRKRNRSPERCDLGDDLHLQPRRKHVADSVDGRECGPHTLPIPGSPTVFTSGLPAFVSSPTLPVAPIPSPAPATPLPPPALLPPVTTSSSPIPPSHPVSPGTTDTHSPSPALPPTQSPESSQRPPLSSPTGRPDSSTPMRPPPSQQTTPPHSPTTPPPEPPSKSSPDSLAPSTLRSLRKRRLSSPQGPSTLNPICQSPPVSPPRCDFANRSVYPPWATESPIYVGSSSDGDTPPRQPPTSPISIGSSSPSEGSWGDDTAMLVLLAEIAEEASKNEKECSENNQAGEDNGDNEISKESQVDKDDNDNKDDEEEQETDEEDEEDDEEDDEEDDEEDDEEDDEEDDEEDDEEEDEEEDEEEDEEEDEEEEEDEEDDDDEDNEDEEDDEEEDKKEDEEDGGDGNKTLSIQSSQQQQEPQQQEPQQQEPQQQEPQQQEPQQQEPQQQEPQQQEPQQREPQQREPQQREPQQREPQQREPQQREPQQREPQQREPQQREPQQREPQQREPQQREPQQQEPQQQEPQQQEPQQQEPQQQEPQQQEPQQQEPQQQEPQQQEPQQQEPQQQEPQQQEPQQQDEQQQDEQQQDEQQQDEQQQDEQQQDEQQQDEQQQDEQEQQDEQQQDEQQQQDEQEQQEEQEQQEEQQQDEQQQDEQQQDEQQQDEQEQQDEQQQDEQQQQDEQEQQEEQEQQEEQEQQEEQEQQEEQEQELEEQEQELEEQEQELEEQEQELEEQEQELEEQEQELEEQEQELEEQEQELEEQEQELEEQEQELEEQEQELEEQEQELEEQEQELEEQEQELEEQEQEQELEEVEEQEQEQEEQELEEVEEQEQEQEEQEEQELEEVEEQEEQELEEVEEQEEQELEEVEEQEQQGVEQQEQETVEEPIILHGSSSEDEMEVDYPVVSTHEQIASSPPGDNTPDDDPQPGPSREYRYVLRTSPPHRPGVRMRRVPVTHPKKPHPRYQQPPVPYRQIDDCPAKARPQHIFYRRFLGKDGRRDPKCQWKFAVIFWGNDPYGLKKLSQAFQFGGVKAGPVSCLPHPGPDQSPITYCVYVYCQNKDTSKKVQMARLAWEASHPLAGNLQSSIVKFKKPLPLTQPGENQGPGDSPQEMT
Rtt109 Vps75 = inhibitors of C. albicans Rtt109/Vps75 HAT, primary screen, biochemical, ThioGlo CoA-SH fluorescence, plate reader. purified Rtt109/Vps75, 4 h. inhibition, % at 34.9 µM. 0.16% of 330,000 active;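 active means inhibition of at least 50% in every replicate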
ABHD5-PLIN5 inh = ABHD5-PLIN5 interaction inhibitors, primary screen, cell lysate, split luciferase complementation, luminescence; Perilipin-5 (Homo sapiens) + 1-acylglycerol-3-phosphate O-acyltransferase ABHD5 (Homo …; Split G. princeps luciferase complementation, 4 h; inhibition, % at 4 µM; 0.78% of 360,000 active; AID 602281, 2012;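 active means inhibition above the mean inhibition across every tested compound plus 3 SD, cut at about 22% in these data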;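 further: 0% = DMSO only wells and the 100% control is not disclosed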
Numbers without * were called inactive; x = no result shown; + = active, no number. An excerpt weighted towards active compounds, which were near 5.9% of everything screened.

SMILES	PRMT1 inh	ALR inh	rCAG RNA binder	LANA-H2A inh	Rtt109 Vps75	ABHD5-PLIN5 inh
COc1ccc2c(c1OC)C(=O)N(c1cccc(NC(C)=O)c1)C2	-2.3	96.8*	6.5	3.3	x	5.4
O=C1N=c2ccccc2=C1c1[nH]c(=S)[nH]c1O	2.6	-5.1	4.0	12.0*	0.3	-1.9
COc1ccccc1-c1cc(-c2ccc(O)cc2)nc(N)c1C#N	11.4	96.1*	3.7	3.4	9.8	-11.0
CCCCOCCCNC(=O)C[C@H]1C[C@@]2(C(=O)OC)C(=C[C@H](C3CCCC3)O[C@@H]2C)N(Cc2ccco2)C1=O	-9.9	x	6.5	x	x	x
COc1ccc(C(=O)/C=C/c2ccc3c(c2)OCCO3)cc1	3.9	95.2*	0.4	-1.8	47.2	4.1
COc1cc2c(cc1O)C(Cc1ccc(O)cc1)[N+](C)([O-])CC2 (centres undefined)	1.4	25.6	7.9	-0.3	-7.4	-8.6
O=C(CSc1cc(Cl)ccc1Cl)N/N=C/c1ccc[nH]1	-7.6	x	x	x	x	x
COc1ccc(/C=C/C(=O)Nc2cc(S(=O)(=O)N3CCOCC3)ccc2C)cc1OC	-4.4	-0.7	-2.5	+	4.2	-2.4
O=C(CN1C(=O)NC2(CCCC2)C1=O)Nc1cc(Cl)ccc1N1CCCC1	-2.9	87.4*	-3.7	3.9	5.8	4.3
Cc1ccccc1NS(=O)(=O)c1cccc2nonc12	-2.8	96.2*	3.2	6.4	3.6	6.8
Cc1ccc(C)c(N2CCN(C(=O)C3CCCN(S(=O)(=O)c4cnc[nH]4)C3)CC2)c1 (centres undefined)	0.8	97.0*	2.5	3.9	1.4	-0.9
C/C(=N/NC(=O)CSc1nc2ccccc2n1C)c1ccco1	-1.8	-1.0	1.2	0.5	26.8	3.4
CN(C)c1ccc(CN(C(=O)c2ccco2)C2CCS(=O)(=O)C2)cc1 (centres undefined)	0.1	82.4*	-1.4	2.6	-19.4	2.9
Cc1cccc(N2CCN(C(=O)CCCn3c(=O)[nH]c4ccsc4c3=O)CC2C)c1 (centres undefined)	0.6	98.4*	0.4	-1.9	3.9	12.5
Cn1c(=O)[nH]c(NCCc2ccc(O)cc2)c([N+](=O)[O-])c1=O	3.9	80.7*	1.5	2.3	-0.1	3.4
O=C(O)CCN1C(=O)/C(=C\c2ccc(OCc3ccccc3)c(OCc3ccccc3)c2)SC1=S	2.1	-9.1	12.4	1.4	1.2	-4.6
Cc1ccc(N2C(=O)C3C4CCC(O4)C3C2=O)c(OC(F)F)c1 (centres undefined)	0.4	34.7	0.8	4.8	4.6	3.8
CCCn1c(=N)c(C(=O)NC2CCCC2)cc2c(=O)n3cccc(C)c3nc21	-1.6	-4.4	12.7	5.5	15.5	9.2
Cc1ccc(NC(=O)NNC(=O)c2cc3ccccc3cc2O)c(C)c1	-1.0	2.9	30.6	-9.0	0.3	-3.2
Cn1nnnc1Sc1ncnc2scc(-c3ccccc3)c12	-0.9	11.0	10.8	1.6	1.2	2.4
CN(CC(=O)Nc1cccc(F)c1)C(=O)CCc1nc2sc3c(c2c(=O)[nH]1)CCCC3	-2.1	91.2*	19.3	-1.9	3.3	-4.1
Cc1cc(N2C(=O)C=CC2=O)c([N+](=O)[O-])cc1C	x	20.5	x	0.9	115.5*	33.0*
O=C(N/N=C/c1ccc(O)cc1)c1cc(-c2ccccc2)nc2ccccc12	0.1	30.3	23.5	-0.8	-10.0	9.5
COc1ccc2cc(-c3cn(C(=O)N(c4ccccc4)c4ccccc4)nn3)ccc2c1	0.4	x	x	x	x	x
Cc1cnc(NC(=O)c2ccc(-c3ccc([N+](=O)[O-])cc3)o2)s1	-1.8	-0.5	6.3	8.0	-1.2	0.7
SMILES	PRMT1 inh	ALR inh	rCAG RNA binder	LANA-H2A inh	Rtt109 Vps75	ABHD5-PLIN5 inh
Cc1cc(Br)cn2c(Cc3ccsc3)c(-c3ccc(F)cc3)nc12	4.8	x	15.9	x	x	-2.9
CC(C)(C)c1ccc(OCC(=O)NNC(=O)Nc2ccccc2)cc1	-2.7	-35.0	-1.4	6.8	-0.6	-3.2
COc1cc(-c2n[nH]c(=S)n2C(C)c2ccccc2)cc(OC)c1OC (centres undefined)	1.4	92.7*	2.0	-3.4	-0.2	0.9
O=C(OCc1ccccc1)[C@H](Cc1ccccc1)NC(=O)[C@@H]1CC=C[C@@H]2CCN(CCc3ccccc3)C(=O)[C@@H]21	-0.3	x	x	x	x	x
CCCC(=O)N1CCC1(C)C(=O)Nc1scc(C)c1C#N (centres undefined)	x	x	x	x	x	-12.4
CCN(CC)c1ccc(/C=C2\C(=N)N3N=C(CC(=O)N4CCOCC4)SC3=NC2=O)cc1	-14.1	97.9*	7.3	-1.6	9.3	-6.4
COc1ccc(Cl)cc1NC(=O)c1cc(-c2cc(C)ccc2O)n[nH]1	0.3	-0.5	10.1	2.4	3.0	3.5
CNc1ncnc2c1ncn2[C@H]1CN(Cc2ccco2)C[C@@H](CO)O1	-2.1	x	3.4	x	x	-1.4
CCc1sc(NS(C)(=O)=O)nc1-c1ccccc1	1.6	98.3*	7.8	0.4	0.9	2.6
O=C(c1cccs1)n1ccc2ccc(-c3ccc4ccn(C(=O)c5cccs5)c4c3)cc21	-5.6	x	13.5	x	x	x
COc1ccc(NC2CCCN(C(=O)c3ccc(C(C)=O)s3)C2)cc1 (centres undefined)	-0.5	92.3*	-1.3	-2.9	-1.0	1.4
O=C(NCc1ccccc1C(F)(F)F)c1cccc2c1C(=O)c1ccc(N3CCC(N4CCCCC4)CC3)cc1S2(=O)=O	9.7	x	8.9	x	x	12.1
CC(C)Nc1c(N)c(=O)oc2ccccc12	3.4	91.9*	-1.2	1.1	0.9	1.2
C[N+]1(C)CCC(=C(c2ccccc2)c2ccccc2)CC1	-1.0	x	5.0	15.3*	4.4	4.5
Nc1ccc2nc(-c3ccccc3)[nH]c2c1	2.5	99.2*	2.2	-12.4	0.7	2.3
Cc1cc(-c2n[nH]c(=S)n2/N=C/c2ccc(C)o2)n[nH]1	-3.5	x	0.0	0.1	11.1	-1.7
CC(=O)Oc1cc(O)c2c(c1)OC(c1ccc(OC(C)=O)c(OC(C)=O)c1)C(OC(C)=O)C2=O (centres undefined)	0.8	89.2*	4.9	-0.7	1.8	6.4
COC(=O)[C@H](Cc1ccccc1)NC(=O)N1CCN(c2ccccc2)CC1	3.0	85.4*	-6.6	0.7	-10.7	3.6
Cc1ccc(N2NC(=O)/C(=C/c3ccc(-c4ccc(Cl)c(C(=O)O)c4)o3)C2=O)cc1	4.6	98.6*	20.7	0.9	x	1.3

Screening data from PubChem.
